{"source": "the supplement of paper PMC6518042"}
{"tested_on": "Pectobacterium parmentieri SCC3193", "experiment": "DuctApe activity index (growth/respiration on compound as sole nutrient source, blank-subtracted) (activity index (0-3)); higher = stronger utilization of the compound, active = 3 or more", "conditions": "nutrient role (plate category): carbon", "description": "(§1)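 Biolog Phenotype Microarray plates PM1, PM2A (carbon), PM3 (nitrogen) and PM4 (phosphorus/sulfur) inoculated with P. parmentieri SCC3193 in M9-C minimal salts medium with Biolog dye A, and read in the OmniLog for 46 h. Each well was tested in triplicate and the experiment was run twice. DuctApe computed a blank-subtracted activity index (AV, 0-3) from the mean curves; growth is positive at AV >= 3 and negative at AV <= 2.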"}
{"smiles": "NCCc1ccc(O)cc1", "note": "[Tyramine]", "DuctApe activity index": "0 (inactive)"}
{"smiles": "NCC(O)c1ccc(O)cc1", "note": "(racemic) [D,L-Octopamine]", "DuctApe activity index": "0 (inactive)"}
{"smiles": "O=C(O)CCCO", "note": "[g-Hydroxybutyric acid]", "DuctApe activity index": "0 (inactive)"}
{"smiles": "N#C[C@H](O[C@@H]1O[C@H](CO[C@@H]2O[C@H](CO)[C@@H](O)[C@H](O)[C@H]2O)[C@@H](O)[C@H](O)[C@H]1O)c1ccccc1", "note": "[Amygdalin]", "DuctApe activity index": "0 (inactive)"}
{"smiles": "O=C(O)CC(Br)C(=O)O", "note": "(centres undefined) [Bromosuccinic acid]", "DuctApe activity index": "3 (active)"}
{"smiles": "NCCc1ccccc1", "note": "[Phenylethylamine]", "DuctApe activity index": "0 (inactive)"}
{"tested_on": "Pectobacterium parmentieri SCC3193", "experiment": "DuctApe activity index (growth/respiration on compound as sole nutrient source, blank-subtracted) (activity index (0-3)); higher = stronger utilization of the compound, active = 3 or more", "conditions": "nutrient role (plate category): nitrogen", "description": "as §1"}
{"smiles": "NCCc1ccc(O)cc1", "note": "[Tyramine]", "DuctApe activity index": "0 (inactive)"}
{"smiles": "NCCc1ccccc1", "note": "[b-Phenylethylamine]", "DuctApe activity index": "0 (inactive)"}
{"smiles": "O=C1NC(=O)C(=O)C(=O)N1", "note": "[Alloxan]", "DuctApe activity index": "0 (inactive)"}
{"smiles": "CN", "note": "[Methylamine]", "DuctApe activity index": "0 (inactive)"}
{"smiles": "CCN", "note": "[Ethylamine]", "DuctApe activity index": "0 (inactive)"}
{"smiles": "O=[N+]([O-])O", "note": "[Nitrate]", "DuctApe activity index": "0 (inactive)"}
{"tested_on": "Pectobacterium parmentieri SCC3193", "experiment": "DuctApe activity index (growth/respiration on compound as sole nutrient source, blank-subtracted) (activity index (0-3)); higher = stronger utilization of the compound, active = 3 or more", "conditions": "nutrient role (plate category): phosphate & sulphur", "description": "as §1"}
{"smiles": "CCSCCC(N)C(=O)O", "note": "(racemic) [DL-Ethionine]", "DuctApe activity index": "0 (inactive)"}
{"smiles": "NCCP(=O)(O)O", "note": "[2-Aminoethyl Phosphonic acid]", "DuctApe activity index": "0 (inactive)"}
{"smiles": "OP(O)(=S)S", "note": "[Dithiophosphate]", "DuctApe activity index": "1.5 (inactive)"}
{"smiles": "OP(O)(O)=S", "note": "[Thiophosphate]", "DuctApe activity index": "1.5 (inactive)"}
{"smiles": "CCOP(=O)(OCC)OCC", "note": "[Triethyl Phosphate]", "DuctApe activity index": "0 (inactive)"}
{"smiles": "CN(CC(=O)O)C(=N)NP(=O)(O)O", "note": "[Phosphocreatine]", "DuctApe activity index": "2 (inactive)"}
{"smiles": "O=PO", "note": "[Hypophosphite]", "DuctApe activity index": "0 (inactive)"}
